# From PubChem BioAssay AID1259389 (Center for Chemical Genomics, University of Michigan, 2018)
# The whole screen tested about 100,000 compounds, of which about 620 (0.62%) were called active. Many of the other results were omitted from the sample, so actives are more common in it than they were. Values without a mark were called inactive. How the source made its calls: active means z-score of 3 or more in at least 2 runs; inactive means the rest.
# Experiment: TAR RNA-Tat peptide displacers, HIV-1, primary screen, biochemical, FRET, FAM/TAMRA-labeled Tat (AID 1259389)
# Details: HIV-1 TAR RNA, Tat peptide displacement FRET; hits give high values
row,SMILES,z-score
1,O=C1COc2cc(S(=O)(=O)CCC(=O)N3CCCC3)c(Cl)cc2N1,0.78
2,COc1cc(C)c(S(=O)(=O)N2CCc3cc4cc(C)ccc4nc32)cc1C,-1.52
3,Cc1nnc2sc(-c3ccco3)nn12,-1.16
4,Cc1ccc(C2Nc3cccc4cccc(c34)N2)cc1,6.71 (active)
5,CCOc1cccc2c1N[C@@H](c1ccc(C(=O)O)cc1)[C@H]1CC=C[C@@H]21,21.4 (active)
6,CC(C)CNc1oc(-c2ccc(S(=O)(=O)N3CCc4ccccc4C3)cc2)nc1C#N,0.36
7,CCCC1CNc2cc(C)ccc2O1 (stereo unspecified),2.06
8,O=C(O)c1[nH]c2ccccc2c1-n1cccc1,13.1 (active)
9,Cc1cc(-c2ccc(S(=O)(=O)N3CCc4ccccc4C3)s2)on1,0.06
10,CCC(C)NC(=O)c1ccc2c(=O)n(C)c3n[nH]c(=O)n3c2c1 (stereo unspecified),-1.23
11,C=CCOC(=O)C1=C(C)NC2=C(C(=O)CC(C)(C)C2)C1c1cc2c(cc1Cl)OCO2 (stereo unspecified),0.26
12,CC1CCN(S(=O)(=O)c2ccc3[nH]c(=O)ccc3c2)CC1,-0.99
13,O=c1[nH]c(-c2cccc(Cl)c2)nc2c1Cc1cc(F)ccc1O2,1.31
14,CC(C)NC(=O)NCCn1cnc2cc(C(=O)N(C)C)ccc21,-0.27
15,c1ccc(CSc2nnc(-c3ccco3)c(-c3ccco3)n2)cc1,8.76 (active)
16,O=C1CCCC2=C1C(c1cccs1)N(C(=O)CCC(=O)N1CCOCC1)c1ccccc1N2 (stereo unspecified),0.78
17,O=C(Cn1nc(-c2ccccc2)c2cnc3cc4c(cc3c21)OCCO4)NC1CCCC1,-0.04
18,CCc1nc2nc(CSc3nnc(NC(=O)c4ccccc4)s3)cc(=O)n2[nH]1,2.53
19,O=C(CSc1ccc(-c2cccs2)nn1)Nc1ccc(Br)cc1,2.14

row,SMILES,z-score
1,Cc1cc(NCc2cccs2)n2nc(Cc3cccc(F)c3)nc2n1,1.34
2,CCN(CC)c1nc2c(S(=O)(=O)c3ccc(Cl)cc3)nnn2c2ccsc12,-1.01
3,O=C(NC1CCCCC1)c1ccc(CNc2c(N3CCCC3)c(=O)c2=O)cc1,2.73
4,Cc1n[nH]c(C)c1Nc1nc(-c2ccc(O)c(O)c2)cs1,28.7 (active)
5,Cc1nc2ccccc2n1CCNS(=O)(=O)c1ccc2c(c1)oc(=O)n2C,3.26 (active)
6,CCCOC(=O)C1=C(C)Nc2nnnn2C1c1cc(Br)ccc1OC (stereo unspecified),-6.75
7,CC1=C(C(=O)OCc2ccccc2)C(c2ccc(O)cc2)C2=C(CC(C)(C)CC2=O)N1 (stereo unspecified),1.82
8,CCc1nc2nc(CSc3nc4ccc(NC(=O)c5ccco5)cc4s3)cc(=O)n2[nH]1,4.94 (active)
9,C[C@@H]1O[C@@H](O[C@H]2[C@@H](Oc3cc(O)c4c(c3)O[C@H](c3ccc(O)cc3)CC4=O)O[C@H](CO)[C@@H](O)[C@@H]2O)[C@H](O)[C@H](O)[C@H]1O,2.09
10,CCOC(=O)N1CCN(c2cc(NCCO)c3c4c(onc24)-c2ccccc2C3=O)CC1,2.61
11,NC(=O)C1CCN(c2nc3c(S(=O)(=O)c4cccc(Cl)c4)nnn3c3ccsc23)CC1,0.52
12,CC1CCCN(C(=O)Cn2c(=O)oc3cc(S(=O)(=O)N4CCCCC4C)ccc32)C1 (stereo unspecified),1.86
13,Cc1ccc(S(=O)(=O)Nc2cccc(-c3cn4ccccc4n3)c2)cc1C,0.58
14,Cc1[nH]c2ccccc2c1C(=O)CN1CCN(C)CC1,1.46
15,C[C@@H]1O[C@@H](OC[C@H]2O[C@@H](Oc3cc(O)c4c(c3)O[C@H](c3ccc(O)c(O)c3)CC4=O)[C@H](O)[C@@H](O)[C@@H]2O)[C@H](O)[C@H](O)[C@H]1O,3.52 (active)
16,Cc1ccc2nc(Nc3ncc4c(n3)CC(C)(C)CC4=O)nc(C)c2c1,1.31
17,O=C(OCc1cc(=O)n2nc(C3CCCCC3)sc2n1)c1ccccc1,0.63
18,CCOc1ccc2nc(Nc3nc(C)c(CC)c(=O)[nH]3)nc(C)c2c1,2.61
19,COCCCN1C(=O)c2cc3sccc3n2CC1(C)C(=O)NC1CCCC(C)C1C (stereo unspecified),2.51

row,SMILES,z-score
1,CCOc1ccc(/C=C/c2nc(C#N)c(N3CCNCC3)o2)cc1,0.65
2,Cc1cccc(Nc2nc(-c3ccccc3)cs2)n1,1.14
3,CCOC(=O)C1CCN(C2C(=O)c3ccccc3N2C(C)=O)CC1 (stereo unspecified),1.39
4,CCC(CC)C(=O)Nc1ccc(OCc2cc(=O)n3cccc(C)c3n2)cc1,2.07
5,CCOc1ccc(-c2nc3c(s2)CN(S(=O)(=O)c2cccc4nsnc24)CC3)cc1,0.4
6,Cc1nn2c(=O)cc(CSc3nnc(COc4ccccc4C)n3C)nc2s1,-1.46
7,CC(C)OC(=O)c1ccc(N2CC(O)=C(c3nc4ccccc4n3C)C2=N)cc1,-0.32
8,O=c1c(N2CCN(C/C=C/c3ccccc3)CC2)csc2ccc(Cl)cc12,-2.75
9,CCc1cccc(NS(=O)(=O)c2ccc(/C=C/c3onc(C)c3[N+](=O)[O-])cc2)c1,1.16
10,Cc1ccc(S(=O)(=O)Nc2ccc3c(c2)oc(=O)n3C)cc1,1.19
11,COc1ccc(-c2nc3sccn3c2Nc2ccc(Cl)cc2)cc1,0.26
12,O=C(CSc1nnc2c3ccccc3nc(-c3ccccc3)n12)Nc1ccccc1,0.64
13,COc1ccccc1C1OC(c2cc(C3CC3)nc3ccccc23)=NN1C(C)=O (stereo unspecified),1.12
14,O=C(CSc1ncc(S(=O)(=O)c2ccccc2)c(=O)[nH]1)Nc1cccc(F)c1,-1.01
15,CCCS(=O)(=O)Nc1cccc(-c2cn3ccsc3n2)c1,15.9 (active)
16,Cc1nc(-c2ccc(C)c(S(=O)(=O)Nc3ccc(Cl)cc3F)c2)cs1,1.67
17,Cc1ccc2cc(-c3noc(CC(C)C)n3)c(=O)[nH]c2c1,-1.58
18,Cc1nc2nc(Cc3ccccc3)[nH]n2c(=O)c1C,2.84
